Source: PubChem BioAssay (Tox21)
Unmarked numbers belong to inactive results. The source made the active and inactive calls. Calls follow the shape of the dose curve; as a rule, active = well fitted curve in the direction sought with a large enough effect in the repeat runs; inconclusive = weak or mixed curves; inactive = flat fitted curve, though single readings scatter. Positions of bridges follow the written chain, without caps; N, C: chain ends. Non-standard residues stand in square brackets, D forms with d. Residues, ends and D or L forms follow the SMILES beside them. *: point of attachment. X1 = CC[C@@H](C)[C@@H](N)C1=N[C@H](C(=O)*)CS1; d(aIle) = CC[C@H](C)[C@@H](N)C(=O)O; dOrn = NCCC[C@@H](N)C(=O)O

Assay: qHTS assay to test for compound auto fluorescence at 535 nm (green) in HepG2 cell free culture (AID 720686)
Conditions: Cell-free medium, green autofluorescence 485/535 nm; series mostly up to 46 µM; fluorescence, % of fluorescein control: at the top concentration
Text: U.S. Tox21 Program National Center for Advancing Translational Sciences [NCATS] NIH Chemical Genomics Center [NCGC] U.S. Environmental Protection Agency [EPA] National Institutes of Environmental Health Sciences [NIEHS] National Toxicology Program [NTP] U.S. Food and Drug Administration [FDA] Tox21 Assay Overview: Compound auto fluorescence often interferes with screening of the compound library against various biological targets and signaling pathways. Some of these compounds may have fluorophoric properties. Such properties may interfere with the assay outputs resulting in false positives and/or negatives. To decrease such complications and ensure the compound activities are relevant in terms of biological response, the Tox21 10K compound library was screened for auto fluorescence. From the fluorophores used as reporter signals in our screening assays, the auto fluorescence equivalencies of compounds against three fluorophores have been evaluated: Triamterene, Fluorescein and Rose Bengal sodium for blue, green and red fluorescence, respectively. The fluorescence intensities were measured using Excitation/Emission wavelengths at 405/460nm, 485/535nm and 540/590nm for blue, green and red labels, respectively. This assay includes the green fluorescence data.
Tox21 Assay Protocol Summary: 5 uL of culture medium (MEM containing 10% FBS) per well was dispensed into black wall/clear bottom 1536-well plates using a Multidrop Combi Dispenser (ThermoFisher Scientific, Waltham, MA). After 23 nL compound or DMSO vehicle was transferred into assay plate by a pintool work station (Kalypsys, San Diego, CA), fluorescence intensities in the assay plates were measured by an Envision (PerkinElmer, Shelton, CT) plate reader using three labels for measuring blue, green and red fluorescence at […] 460, 535 and 590nm respectively.
% is scaled to controls: 0 for no effect and ±100 for the full control effect.

Row | Structure (SMILES) | fluorescence, % of fluorescein control | Potency
1 | c1ccc(-c2ccc(C(c3ccccc3)n3ccnc3)cc2)cc1 (stereo not given) | 0.055% | –
2 | CCC(NC(C)C)C(O)c1ccc(O)c(O)c1 (stereo not given) | -0.0071% | –
3 | NC(N)=NCC1COC2(CCCCC2)O1 (stereo not given) | 0.0474% [at 18.6 µM] | –
4 | COc1cc2c(cc1O)CCN[C@]21CS[C@@H]2c3c(OC(C)=O)c(C)c4c(c3[C@H](COC1=O)N1[C@@H]2[C@H]2c3c(cc(C)c(OC)c3O)C[C@@H]([C@@H]1O)N2C)OCO4 | – | inactive
5 | CC(C)C[C@H](NC(=O)[C@@H](COC(C)(C)C)NC(=O)[C@H](Cc1ccc(O)cc1)NC(=O)[C@H](CO)NC(=O)[C@H](Cc1c[nH]c2ccccc12)NC(=O)[C@H](Cc1cnc[nH]1)NC(=O)[C@@H]1CCC(=O)N1)C(=O)N[C@@H](CCCN=C(N)N)C(=O)N1CCC[C@H]1C(=O)NNC(N)=O | – | inactive
6 | C(=C\c1ccncc1)/c1ccccc1 | – | inactive
7 | COc1ccc(/C=C/C(=O)O)cc1 | -0.0716% | –
8 | CCCCCCCCCC[N+](C)(CCCCCCCCCC)CCC[Si](OC)(OC)OC | -0.0436% [at 91.3 µM] | –
9 | CCCCCCCCCCCCCCCCCCNC(=O)OC1CCN(C(=O)OC[C@H](COC(=O)N(Cc2cccc[n+]2CC)C(=O)c2ccccc2OC)OC)CC1 | -0.0305% | –
10 | NCc1cccc(C2CCN(C(=O)c3ccc(C#Cc4ccccc4F)o3)CC2)c1 | 0.128% [at 91.3 µM] | –
11 | CCCCCCCCCCCCCCCCCCOCC(COP(=O)([O-])OCC[N+](C)(C)C)OC (stereo not given) | 0.0274% | –
12 | CCN1CCCC1CNC(=O)c1cc(S(=O)(=O)CC)ccc1OC (stereo not given) | – | inactive
13 | CNCCC=C1c2ccccc2CCc2ccccc21 | -0.0182% | –
14 | CCOC(=O)COc1ccc2c(=O)cc(-c3ccccc3)oc2c1 | – | inactive
15 | O=C1OC(O)C(C(Cl)Cl)=C1Cl (stereo not given) | -0.0607% [at 95.7 µM] | –
16 | COc1cccc2c1[C@@H]1CN(CCCCn3c(=O)[nH]c4c(sc5ncc(-c6ccccc6)nc54)c3=O)C[C@@H]1CO2 | -0.0024% | –
17 | CON=C1C[C@]2(C[C@@H]3C[C@@H](C/C=C(\C)C[C@@H](C)/C=C/C=C4\CO[C@@H]5[C@H](O)C(C)=C[C@@H](C(=O)O3)[C@]45O)O2)O[C@H](/C(C)=C/C(C)C)[C@H]1C | – | inactive
18 | CC(=NCc1ccccc1)c1ccccc1O | 0.0971% | –
19 | CN(C[C@@H](CC[N+]12CCC(C3CCCCC3)(CC1)CC2)c1ccc(Cl)c(Cl)c1)C(=O)c1cc(C(F)(F)F)cc(C(F)(F)F)c1 | -0.0357% [at 91.3 µM] | –
20 | CC[C@@H](C)[C@@H](N)C1=N[C@H](C(=O)N[C@@H](CC(C)C)C(=O)N[C@@H](CCC(=O)O)C(=O)N[C@@H](C(=O)N[C@@H]2CCCCNC(=O)[C@@H](CC(N)=O)NC(=O)[C@@H](CC(=O)O)NC(=O)[C@@H](Cc3cnc[nH]3)NC(=O)[C@@H](Cc3ccccc3)NC(=O)[C@@H]([C@H](C)CC)NC(=O)[C@@H](CCCN)NC2=O)[C@@H](C)CC)CS1 (X1-LE[d(aIle)][dK][dOrn][dI][dF][dH][dD][dN]; lactam 4-C) | – | inactive

Row | Structure (SMILES) | fluorescence, % of fluorescein control | Potency
21 | COc1cc(/C=C/C(=O)CC(=O)/C=C/c2ccc(O)c(OC)c2)ccc1O | 4.67% | –
22 | CO/N=C(\C(=O)N[C@@H]1C(=O)N2C(C(=O)O)=C(CSc3cnns3)CS[C@H]12)c1csc(N)n1 | -0.019% | –
23 | CC1(C)CCC(NC(=O)[C@@H](N)CCC(=O)O)CC1 | 0.0911% | –
24 | CN1CCN(CCCN2c3ccccc3Sc3ccc(C(F)(F)F)cc32)CC1 | -0.0547% | –
25 | CC[C@H]1OC(=O)[C@H](C)C(=O)[C@H](C)[C@@H](O[C@@H]2O[C@H](C)C[C@H](N(C)C)[C@H]2O)[C@](C)(OC)C[C@@H](C)C(=O)[C@H](C)[C@H]2N(CCCCn3cnc(-c4cccnc4)c3)C(=O)O[C@]12C | – | inactive
26 | CC[C@@H](C)[C@H](N)C(=O)O | -0.0336% | –
27 | COc1cc([C@@H]2c3cc4c(cc3[C@@H](O[C@@H]3O[C@@H]5CO[C@@H](C)O[C@H]5[C@H](O)[C@H]3O)[C@H]3COC(=O)[C@H]23)OCO4)cc(OC)c1O | – | inactive
28 | C=C1[C@H](CO)[C@@H](O)C[C@@H]1n1cnc2c(=O)[nH]c(N)nc21 | 0.0547% | –
29 | C=CCc1cc(S(=O)(=O)c2ccc(O)c(CC=C)c2)ccc1O | 0.0987% [at 91.3 µM] | –
30 | Cc1cc(N)c2ccccc2[n+]1CCCCCCCCCC[n+]1c(C)cc(N)c2ccccc21 | -0.0088% [at 18.6 µM] | –
31 | C=N[C@@H](C(=O)N[C@@H]1C(=O)N2[C@@H]1SC(C)(C)[C@@H]2C(=O)O)c1ccccc1 | 0.122% | –
32 | CO/N=C(\C(=O)N[C@@H]1C(=O)N2C(C(=O)[O-])=C(C[n+]3cccc4c3CCC4)CS[C@H]12)c1csc(N)n1 | 0.0277% | –
33 | CCOc1ccc(S(=O)(=O)O)c2cccnc12 | -0.0206% | –
34 | COc1ccc2ccccc2c1 | -0.0349% [at 91.3 µM] | –
35 | O=C1c2c(O)cccc2[C@H]([C@@H]2O[C@H](CO)[C@@H](O)[C@H](O)[C@H]2O)c2cc(CO)cc(O)c21 | – | inactive
36 | CS(=O)(=O)c1ccc([C@@H](O)[C@@H](COC(=O)CN)NC(=O)C(Cl)Cl)cc1 | 0.0113% | –
37 | CC(C)Cc1ccc([C@H](C)C(=O)O)cc1 | 0.115% | –
38 | CCC(O)c1ccccc1 (stereo not given) | 0.0242% | –
39 | C/C(=C(/CCO)SSCC1CCCO1)N(C=O)Cc1cnc(C)nc1N (stereo not given) | – | inactive
40 | Cc1cn([C@H]2C[C@H](O)[C@@H](CO)O2)c(=O)[nH]c1=O | -0.0162% | –
